Laboratory results as given in PubChem BioAssay (NCATS).
Several values for one entry are separate records, joined by “and”; a condition that tells them apart may be missing. Identical values can stand only once. Results filed as inconclusive are left out. Activity calls are given as the source filed them. Calls follow the shape of the dose curve; as a rule, active = well fitted curve in the direction sought with a large enough effect; inconclusive = small, poorly fitted or top-dose-only effect, or another doubt; inactive = no such curve, though single readings can be large; an effect the other way counts as inactive or inconclusive.
Potency is read from the fitted curve at half-maximal effect.

Experiment: qHTS of pediatric cancer cell lines to identify multiple opportunities for drug repurposing: Primary screen for DAOY cells (AID 1347090); also: nearly all actives have a fitted effect of over 55% in size
Conditions: DAOY medulloblastoma viability, CellTiter-Glo luminescence, 48 h; series mostly up to 46 µM
Procedure, shortened: (§1)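 Viability measured as metabolically active cells via CellTiter-Glo luminescence following 48 hours of compound exposure, 11-point dilutions in confirmatory testing. 500-1,000 cells/well plated 5 hours before dosing; controls were DMSO and 2.3 µM bortezomib.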
For `Cc1cc(Nc2nc(N[C@@H](C)c3ncc(F)cn3)ncc2Cl)n[nH]1`, the Potency was 2.96 µM (active). In the case of `COc1cc2nccc(Oc3ccc(NC(=O)NC4CC4)c(Cl)c3)c2cc1C(N)=O`, the Potency is reported as 4.69 µM (active). For `Cc1ccccc1C(C(=O)NC1CCCC1)N(C(=O)Cn1cnc2ccccc21)c1cccc(F)c1` (centres undefined), the Potency was “inactive”.

Experiment: qHTS of pediatric cancer cell lines to identify multiple opportunities for drug repurposing: Primary screen for SJ-GBM2 cells (AID 1347091)
Conditions: SJ-GBM2 viability, CellTiter-Glo luminescence, 48 h; series mostly up to 46 µM
Procedure, shortened: as §1
In the case of `COc1ccc2c3n(c(=NC(=O)c4cccnc4)nc2c1OC)CCN3`, the Potency is reported as 18.7 µM (active). For `CC(c1cc2ccccc2s1)N(O)C(N)=O` (centres undefined), the Potency was “inactive”. In the case of `CCOc1cc(N2CCC(O)CC2)ccc1Nc1ncc2c(n1)N(C)c1ccccc1C(=O)N2C`, the Potency is reported as 0.132 µM (active). For `Fc1ccc(Cl)cc1-c1nc(Nc2ccncc2)c2nccnc2n1`, the Potency was “inactive”. In the case of `CCC(C)(C)C(=O)O[C@H]1C[C@@H](C)C=C2C=C[C@H](C)[C@H](CC[C@@H]3C[C@@H](O)CC(=O)O3)[C@H]21`, the Potency is reported as 3.35 µM (active) and 14.8 µM (active). With `NC(=O)c1ccc(-c2nc(-c3ccc4c(c3)OCCO4)c(-c3ccccn3)[nH]2)cc1` the Potency was “inactive”. With `CN(C)c1ccc(Nc2nc(N)n(C(=O)c3c(F)cccc3F)n2)cc1` the Potency was 16.6 µM (active). For `CN(C)C(=O)c1ccc(S(=O)(=O)c2ccc(NC(=O)[C@@](C)(O)C(F)(F)F)c(Cl)c2)cc1`, the Potency was “inactive”. For `CCn1c(-c2nonc2N)nc2c(C#CC(C)(C)O)ncc(OC[C@H]3CCCNC3)c21`, the Potency was 23.5 µM (active). In the case of `Cc1cc2c(F)c(Oc3ncnn4cc(OC[C@@H](C)O)c(C)c34)ccc2[nH]1`, the Potency is reported as 10.5 µM (active). With `NC(=O)C1CCCc2c1[nH]c1ccc(Cl)cc21` (centres undefined) the Potency was “inactive”.
